Reference: PubChem BioAssay AID697 (Columbia University Molecular Screening Center, 2007)
Hit rate of the full screen: of about 96,000 compounds, about 100 (0.1%) were called active.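 Rule for the calls: active = activation at 2 µM above a set limit, the mean plus 5 SD (cut at about 37% in these data); inactive = the rest.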 For the sample, actives were picked, then their nearest neighbours and some compounds at random.

What follows are molecules tested against Tyrosine-protein phosphatase non-receptor type 22 (Homo sapiens) (UniProt Q9Y2R2) (assay: LYP phosphatase activators, primary screen, biochemical, DiFMUP fluorescence, 2 µM (AID 697)). Details: recombinant LYP, at 2 µM, hits give high values, 0 = plate median, 100 = signal doubled.
Tyrosine-protein phosphatase non-receptor type 22 (Homo sapiens), sequence (Q9Y2R2 whole entry, looked up): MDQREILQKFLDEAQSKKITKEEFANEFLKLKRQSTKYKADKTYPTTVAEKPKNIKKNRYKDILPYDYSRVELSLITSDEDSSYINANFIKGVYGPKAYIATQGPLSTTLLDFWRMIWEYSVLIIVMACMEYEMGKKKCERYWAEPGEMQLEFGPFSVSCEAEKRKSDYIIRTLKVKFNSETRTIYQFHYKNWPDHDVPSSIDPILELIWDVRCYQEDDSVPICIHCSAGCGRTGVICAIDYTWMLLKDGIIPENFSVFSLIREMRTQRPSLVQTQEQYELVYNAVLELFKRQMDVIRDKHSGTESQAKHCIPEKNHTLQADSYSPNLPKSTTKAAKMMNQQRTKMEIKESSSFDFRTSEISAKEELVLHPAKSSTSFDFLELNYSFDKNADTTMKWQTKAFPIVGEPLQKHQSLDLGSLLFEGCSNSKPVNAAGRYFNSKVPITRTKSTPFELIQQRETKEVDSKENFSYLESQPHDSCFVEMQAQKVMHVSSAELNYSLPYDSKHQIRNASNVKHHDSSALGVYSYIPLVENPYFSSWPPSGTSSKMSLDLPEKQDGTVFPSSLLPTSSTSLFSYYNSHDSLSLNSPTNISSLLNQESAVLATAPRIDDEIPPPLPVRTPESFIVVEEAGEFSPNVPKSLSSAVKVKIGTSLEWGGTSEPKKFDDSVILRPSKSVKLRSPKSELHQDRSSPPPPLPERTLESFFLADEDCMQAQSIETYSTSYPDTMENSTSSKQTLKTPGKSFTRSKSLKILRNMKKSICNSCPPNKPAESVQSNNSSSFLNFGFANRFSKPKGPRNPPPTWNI

activation, active:
N#CCCn1ncc2ccccc21 44.2%

activation, inactive:
CCN(CC)C(=O)CC1(c2ccccc2OC)CCOC(C(C)C)C1 (stereo unspecified) 4.3%
O=C(O)C1CC=CCC1C(=O)Nc1ccccc1C(=O)N1CCN(c2ccccc2)CC1 (stereo unspecified) -3.2%
CCOC(=O)N1CCN(Cc2nc(N)nc(Nc3ccc(C)cc3)n2)CC1 7.7%
CCSc1ccccc1C(=O)NCc1ccc(OC)cc1 -18.7%
Cc1onc(-c2ccccc2Cl)c1C(=O)OCC(=O)c1ccccc1 13.5%
Cc1cc(C)c(S(=O)(=O)N2C=CC(C(F)(F)F)=NCC2)c(C)c1 16.2%
CCCCN(CC)CCNC(=O)c1[nH]c(C)c(C(C)=O)c1C 1.3%
O=C(NCCCn1ccnc1)Nc1ccc(Cl)cc1Cl 0.8%
CCn1c(-c2ccoc2C)n[nH]c1=S 7.5%
CCOC1CS(=O)(=O)CC1OCC (stereo unspecified) 6.4%
OC(COc1ccc2ccccc2c1)Cn1cncn1 (stereo unspecified) -5.7%
COc1ccc(CNc2ccc3c(c2)CCC3)cc1OC -10.3%
C/C(=N\NC(=O)c1ccc(C)cc1)C1C(=O)c2ccccc2C1=O -6.7%
O=C(COc1ccc(S(=O)(=O)NCc2ccccc2)cc1)N1CCOCC1 2.4%
COC(=O)CSc1nc(C)c2ccc(OC)cc2n1 -3.9%
COc1ccc(OC(C)C(=O)Nc2cccnc2)cc1 (stereo unspecified) 6.9%
O=C(Cc1ccc2c(c1)CCCC2)Nc1ccccc1Cl 5.5%
COc1ccccc1C(=O)Nc1ccc(NC(=O)c2ccco2)c(C)c1 7.2%
CCn1nccc1C(=O)Nc1ccc(S(=O)(=O)NC23CC4CC(CC(C4)C2)C3)cc1 4.2%
COc1cccc2cc(C(=O)N3CCN(C(=O)c4ccccc4)CC3)c(=O)oc12 17.4%
N#C/C(=C/c1ccc(Cl)cc1)NC(=O)c1ccccc1 -6.7%
C=CCn1c(Oc2ccc(C(=O)OC)cc2)nc2c1c(=O)n(C)c(=O)n2C -3.9%
c1ccc(-c2nc(NCc3ccco3)c3ccccc3n2)cc1 8%
C=CCn1c(SCCOc2ccc(OC)cc2)nnc1C(NC(=O)c1ccc(OC)cc1)C(C)C (stereo unspecified) -4.5%
Cc1cc(Nc2ccccc2)n(CCC#N)n1 -4.9%
CS(=O)(=O)N(Cc1ccc(Cl)cc1)c1ccc(C(=O)NCCSCc2ccco2)cc1 10.1%
COc1ccc(NS(=O)(=O)c2ccc(NC(=S)NC(=O)CC(C)C)cc2)cc1 4.5%
COc1cccc(C(=O)Nc2ccc(NC(=O)c3ccco3)cn2)c1 6.7%
FC(F)(F)c1cc(C(F)(F)F)c2ccc(N3CCN(c4ccccc4)CC3)nc2n1 2.8%
COc1cc(N2CCCC2)c(OC)cc1/C=C(/C#N)c1cccc(Br)c1 -2.3%
N#Cc1ccsc1NC(=O)CN1CCCCC1 5.2%
O=C(COc1ccc2c(C(F)(F)F)cc(=O)oc2c1)Nc1ccc2c(c1)OCCO2 -12.8%
Cc1ccc(N2C(=O)CC(Sc3ncn[nH]3)C2=O)cc1 (stereo unspecified) -8.7%
O=S(=O)(c1cccc2nonc12)N1CCN(c2cccc(Cl)c2)CC1 8.3%
CC1(C)CC(=O)C=C(N2CCCC2)C1 -1.1%
Cc1sc(NC(=O)C2C3CCC(O3)C2C(=O)O)c(C(=O)OC(C)C)c1-c1ccc(Cl)cc1 (stereo unspecified) -4.2%
COc1ccc(N2CCN(C(=O)CNC(=O)c3ccc(C(C)(C)C)cc3)CC2)cc1 -8.3%
O=C(CN1C(=O)NC(Cc2ccccc2)(Cc2ccccc2)C1=O)NCC1CCCCC1 0.3%
CN(C)c1ccc(NC(=S)N(CCc2ccccc2)C2CC(=O)N(c3c(Cl)cccc3Cl)C2=O)cc1 (stereo unspecified) -8.5%
O=C(NC1CCC(O)CC1)c1ccc(S(=O)(=O)NCc2ccco2)cc1 (stereo unspecified) 8.1%
Cn1ncc2c(Nc3cccc4ccccc34)ncnc21 -5%
CN(C)c1ccc(/C=C2\NC(=S)N(Cc3ccccc3)C2=O)cc1 -19.7%
O=C(NC1CCCCC1)c1ccc(CNc2c(N3CCOCC3)c(=O)c2=O)cc1 10.2%
COc1cccc(CNCCc2c[nH]c3ccccc23)c1OCc1ccccc1F 10.4%
CCCc1nc2ccccc2c(C(=O)OCC(=O)c2ccc3c(c2)NC(=O)CO3)c1CC 3.9%
